Assay outcomes (PubChem)
The list is not random: actives were taken first. Their share in the collection is about 15%.
SARS PLpro yeast = inhibitors of SARS-CoV papain-like protease in yeast; Potency, µM (top dose mostly 32.9 µM), most hits filed as activators; S. cerevisiae expressing SARS-CoV PLpro, growth rescue; 0.19% of 330,000 active; calls by dose curve; further: nearly all actives have a fitted effect of over 55% in size
HCV inh = inhibitors of hepatitis C virus infection; Potency, µM (top dose mostly 41.8 µM), usual class: inhibitors; Huh7.5.1 HCVcc-Cre infection, luciferase reporter, 44 h; 3.4% of 340,000 active
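After 44 h co-culture of compound, cells and HCVcc-Cre (~0.5 moi), substrate is added for 15 min at room temperature and luciferase measured over 15 sec. Cells were seeded at 1,000/well and pre-cultured 4 h.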
Pf growth 48h = P. falciparum growth inhibition at 48 hours (one generation). P. falciparum luciferase growth in erythrocytes, 48 h. Potency, µM (series often up to 28.7 µM), most hits filed as inhibitors. 5.9% of 310,000 active
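Here the parasites carry a stable luciferase gene and grow inside erythrocytes in Albumax-based RPMI medium with compound for one erythrocytic cycle. Activity is scored as loss of luminescent signal.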
Pf growth 96h = inhibits malaria parasite growth, 96 h | Potency, µM (doses to about 28.7 µM), hits mostly inhibitors | 6.9% of 320,000 active | P. falciparum luciferase reporter growth, 96 h | AID 504834
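P. falciparum expressing integrated firefly luciferase, in erythrocytes at 2% hematocrit, 0.05% parasitemia, incubated with compounds 96 h at 37 C, 5% CO2. Growth inhibition read as loss of luminescence; two-generation exposure targets delayed-death apicoplast inhibitors.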
Sm TGR block = S. mansoni TGR enzyme inhibition; Q962Y6; purified TGR, DTNB reduction, TNB absorbance 405 nm; Potency, µM (highest dose often 114 µM), usual class: inhibitors; 3% of 360,000 active; AID 485364; further: nearly all actives have a fitted effect of over 60% in size
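First, TGR (20 nM dispensed) and NADPH were mixed with compound. Second, a 15 min room-temperature incubation followed. Third, further NADPH and then DTNB were added to start the reaction. Finally, TNB absorbance was monitored kinetically.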
HCMV inh = inhibitors of human cytomegalovirus | HFF cells, HCMV-luciferase reporter, 72 h; stronger effect = lower value | activity change, negative = inhibition, % at 57.5 µM | 4.5% of 410,000 active; in the data active means activity change below about -60%; inconclusive means no clear call, values can overlap the other calls; inactive means above about -39%
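Cell-based, HFFs, 1000 cells/well, 16 h 37C; cpds in DMSO + HCMV-luc, MOI 1 PFU/cell; 72 h 37C; OneGlo luminescence after 5 min RT; norm. to buffer vs Salinomycin 10uM.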
Each line names hits and unclear results; the compound was inactive in the other large screens. Unless noted, the call rests on the fitted dose curve; in most records, active means well fitted curve in the direction sought with a large enough effect; inconclusive means small, poorly fitted or top-dose-only effect, or another doubt; inactive means no such curve, though single readings can be large; an effect the other way counts as inactive or inconclusive.

S=C(NCC1CCCO1)Nc1ccc(Nc2ccccc2)cc1 (stereo unspecified)	HCV inh inconclusive, Pf growth 96h 12µM, HCMV inh -69 (no result: Sm TGR block)
CCO[C@@H]1OC(C(=O)Nc2ccccc2)=C[C@H](c2csc3ccccc23)[C@H]1CCCO	Pf growth 48h 7.38µM, Pf growth 96h inconclusive
O=C(O)CC12CC3CC(C1)CC(n1ncc(NCc4ccco4)c(Cl)c1=O)(C3)C2	Pf growth 48h inconclusive, Sm TGR block 11µM
CCCc1ccc(S(=O)(=O)N2CCN(C(C)C(=O)NCc3ccc(OC)cc3)CC2)cc1 (stereo unspecified)	HCV inh inconclusive, Pf growth 48h inconclusive, Pf growth 96h inconclusive
Cc1cccc(N2CCN(C(=O)C3CCC(CNS(=O)(=O)c4ccc(Br)s4)CC3)CC2)c1C (stereo unspecified)	none (no result: SARS PLpro yeast, HCV inh, Pf growth 48h, Pf growth 96h)
COC(=O)c1cc(S(=O)(=O)C(C)C)c(S(C)=O)s1 (stereo unspecified)	Pf growth 48h inconclusive, Pf growth 96h inconclusive, Sm TGR block 35µM, HCMV inh -66
CCOc1cc(N2CCOCC2)c(OCC)cc1NC(=O)c1ccc(OC)cc1	HCV inh 4.47µM, Pf growth 48h inconclusive, Pf growth 96h inconclusive, HCMV inh inconclusive
CCS(=O)(=O)c1nnnn1-c1ccccc1S(C)(=O)=O	Pf growth 48h 9.3µM, HCMV inh -93 (no result: HCV inh, Pf growth 96h)
CCn1c(SCc2nc3ccccc3[nH]2)nnc1-c1cccs1	HCMV inh inconclusive
CC[C@@H]1[C@H]2CCCC(=O)N3CC[C@@H](C[C@@H]1OC(=O)Nc1ccccc1)[C@@H]23	HCV inh inconclusive, Pf growth 48h inconclusive, Pf growth 96h 2.3µM
N#Cc1ccc(CN2CCN(C(=O)c3ccccc3)CC2)c(Cl)c1	none
Cc1ccc(-c2c(C(=O)N/N=C/c3cccnc3)nnn2-c2nonc2N)cc1	Pf growth 48h inconclusive, Pf growth 96h inconclusive
O=C(Nc1ccnn1C1CCN(Cc2ccccc2)CC1)C1CCCC1	Pf growth 48h inconclusive
CCOC(=O)c1csc(N)c1-c1ccc([N+](=O)[O-])cc1	HCV inh inconclusive, HCMV inh -71
COc1ccc(N=Nc2ccc(N)nc2N)cc1	none
Cc1ccsc1C(=O)N1CCC1(C)C(=O)Nc1cccc(C#N)c1 (stereo unspecified)	none (no result: SARS PLpro yeast, HCV inh, Pf growth 48h, Pf growth 96h, Sm TGR block)
Cc1ccc2nc(NC(=O)C3CCCN(S(=O)(=O)c4cccc5nsnc45)C3)sc2c1 (stereo unspecified)	HCV inh 11µM, Pf growth 48h 10µM, Pf growth 96h inconclusive
Cc1cc(=O)n2nc(N3CCC(C(=O)Nc4ccc(Br)cc4F)CC3)sc2n1	none (no result: SARS PLpro yeast, HCV inh, Pf growth 48h, Pf growth 96h)
Oc1cccc(/C=N/n2c(C3CCCCC3)n[nH]c2=S)c1	HCV inh 2.2µM
Cc1ccc(NC(=O)c2sc(-n3nc(C)c(Cc4ccc5c(c4)OCO5)c3C)nc2C)cc1C	HCMV inh -113.1 (no result: SARS PLpro yeast, HCV inh, Pf growth 48h, Pf growth 96h)
CC(=C/c1ccco1)/C=N/NC(=O)c1nnn(-c2nonc2N)c1CN(C)C	HCMV inh -60.1
COc1ccccc1NC(=O)Nc1ccnn1C1CCN(C(=O)C2CCOC2)CC1 (stereo unspecified)	none (no result: SARS PLpro yeast, HCV inh, Pf growth 48h, Pf growth 96h, Sm TGR block)
O=S(=O)(O)c1ccc(O)cc1	none (no result: SARS PLpro yeast, HCV inh, Sm TGR block, HCMV inh)
Cc1ccc2cc(CN(Cc3cccs3)Cc3nnnn3C(C)(C)C)c3nnnn3c2c1	none (no result: HCMV inh)
Cc1nn(-c2ccccc2)c(N2CCCC2)c1/C=C1\N=C(c2ccc(OC(C)C)cc2)OC1=O	Pf growth 96h inconclusive
CCC(C)(C)NC(=S)Nc1ccccc1C	Pf growth 48h 10µM, Pf growth 96h inconclusive, HCMV inh inconclusive
c1nc(N2CCNCC2)c2sc3nc(N4CCOCC4)c4c(c3c2n1)CCC4	none (no result: HCV inh, HCMV inh)
CCn1c(SCC(=O)Nc2nc3ccccc3s2)nnc1-c1ccc(OC)cc1	none (no result: Pf growth 96h)
